Source: publication PMC4336329 (PLoS ONE, 2015)
Out of some 310,000 compounds screened, about 14,000 (4.5%) showed an effect of 50% or more. Effects have a minus sign here. This excerpt belongs to a sample that is enriched for strong results.

These compounds were tested against human ether-à-go-go-related gene (hERG) potassium channel (human, UniProt Q12809) (assay: primary screen, population patch clamp on CHO cells stably expressing hERG; higher = less effect of the substance).
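Note: peak tail current of the secondary pulse compared with the same well before compound.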

human ether-à-go-go-related gene (hERG) potassium channel, sequence (Q12809 whole entry, looked up): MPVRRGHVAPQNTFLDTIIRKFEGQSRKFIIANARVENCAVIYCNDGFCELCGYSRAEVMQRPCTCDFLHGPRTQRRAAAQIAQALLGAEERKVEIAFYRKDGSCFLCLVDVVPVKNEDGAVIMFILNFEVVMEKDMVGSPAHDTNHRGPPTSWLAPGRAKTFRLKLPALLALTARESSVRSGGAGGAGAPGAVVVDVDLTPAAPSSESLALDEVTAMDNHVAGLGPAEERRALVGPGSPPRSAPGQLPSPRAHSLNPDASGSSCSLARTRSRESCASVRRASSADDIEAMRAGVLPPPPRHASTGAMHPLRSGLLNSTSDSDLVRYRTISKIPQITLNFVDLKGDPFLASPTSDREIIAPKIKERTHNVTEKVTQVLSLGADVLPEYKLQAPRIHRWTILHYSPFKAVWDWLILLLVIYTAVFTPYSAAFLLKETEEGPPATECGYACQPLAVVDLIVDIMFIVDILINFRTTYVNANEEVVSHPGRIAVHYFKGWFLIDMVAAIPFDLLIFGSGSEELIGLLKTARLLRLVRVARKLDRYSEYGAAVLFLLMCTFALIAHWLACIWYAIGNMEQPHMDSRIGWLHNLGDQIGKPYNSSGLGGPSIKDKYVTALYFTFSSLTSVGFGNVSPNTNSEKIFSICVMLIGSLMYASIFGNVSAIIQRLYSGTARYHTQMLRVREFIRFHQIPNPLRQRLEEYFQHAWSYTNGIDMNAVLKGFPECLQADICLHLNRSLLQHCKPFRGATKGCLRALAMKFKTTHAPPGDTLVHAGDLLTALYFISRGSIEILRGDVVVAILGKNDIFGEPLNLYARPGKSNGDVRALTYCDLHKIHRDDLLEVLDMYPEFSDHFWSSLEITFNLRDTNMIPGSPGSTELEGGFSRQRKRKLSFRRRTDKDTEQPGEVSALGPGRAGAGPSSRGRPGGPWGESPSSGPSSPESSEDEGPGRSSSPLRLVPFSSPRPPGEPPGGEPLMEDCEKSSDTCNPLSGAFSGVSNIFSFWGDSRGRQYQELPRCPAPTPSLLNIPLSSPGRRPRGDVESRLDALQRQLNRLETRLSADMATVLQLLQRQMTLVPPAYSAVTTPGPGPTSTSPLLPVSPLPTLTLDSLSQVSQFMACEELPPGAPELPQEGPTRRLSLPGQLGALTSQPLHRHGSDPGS

Row | SMILES | hERG current change (%, negative = inhibition) at 10uM
1 | O=C(c1cccs1)N1CCN(C(=O)c2ccco2)c2ccccc2C1 | -13.6%
2 | Cc1cccc(CSCCNC(=O)c2ccc(N(C)S(=O)(=O)c3ccccc3)cc2)c1 | -4.05%
3 | COc1cc2c(cc1NC(=O)CN1CCN(S(=O)(=O)c3ccccc3F)CC1)oc1ccccc12 | 10.1%
4 | COc1cc(CN2CCN(C(=O)c3ccc(-c4ccccc4)cc3)CC2)cc(OC)c1OC.O=C(O)C(=O)O | -54.7%
5 | CCN(C(=O)CSc1nc2ccccc2c(=O)n1-c1ccc(C)cc1)C1CCS(=O)(=O)C1 (stereo not shown) | -11.6%
6 | Cc1ccc(-n2c(SCC(=O)NCCC3=CCCCC3)nc3n[nH]c(C)c3c2=N)cc1Cl | -9.38%
7 | O=C(CSc1ccc2nnc(-c3cccnc3)n2n1)NCc1ccco1 | -44.3%
8 | Br.Cc1cc(C)cc(OCC(=O)NN2Cc3ccccc3C2=N)c1 | -11.6%
9 | Cc1ccc(S(=O)(=O)Nc2cc(C(=O)N3CCOCC3)ccc2N2CCCCC2)cc1 | -20.5%
10 | CCOC(=O)C1(CCCc2ccccc2)CCN(Cc2ccn[nH]2)CC1 | -73%
11 | CCOc1ccc(CCNC(=O)Cn2cccc2C(=O)c2ccccc2)cc1OCC | -2.85%
12 | CCCCc1cc(C)c(S(=O)(=O)c2ccccc2C)c(=O)[nH]1 | 3.69%
13 | Cc1cccc(NC(=S)N2CCCC2)c1 | 11.1%
14 | CCOc1ccc(CNC(=O)CCCn2nc(CC)n3c(cc4occc43)c2=O)cc1 | -24.7%
15 | CC(=O)Nc1ccc(S(=O)(=O)N2CCN(Cc3cccc([N+](=O)[O-])c3)CC2)cc1.O=C(O)C(=O)O | -3.41%
16 | CCCOc1ccc(S(=O)(=O)N2CCOCC2)cc1[N+](=O)[O-] | -57.8%
17 | COCC(C)N1CCC(Oc2ccc(C(=O)N3CCCC3)cc2)CC1 (stereo not shown) | 5.11%
18 | Cc1nn(Cc2ccccc2)c(C)c1C(=O)OCC(=O)Nc1cccc(S(N)(=O)=O)c1 | -0.587%
19 | COC(=O)CN(c1cccc(C)c1)S(=O)(=O)c1ccccc1 | -14%
20 | O=C(NCCCN1CCC(Cc2ccccc2)CC1)C1CC(=O)N(C2CCCCCC2)C1 (stereo not shown) | -66.8%
21 | COc1ccccc1C1CCN(Cc2ccc(Cl)cc2Cl)CC1 | 11.1%
22 | CCCCn1c(N)c(N(CC)C(=O)CCNC(=O)NC23CC4CC(CC(C4)C2)C3)c(=O)[nH]c1=O | 8.45%
23 | CC(C)CNC(=O)NC(=O)COC(=O)c1cc(F)cc(F)c1 | -4.56%
24 | O=C(CNc1n[nH]c(=O)[nH]c1=O)N/N=C/c1ccccc1 | 2.89%
25 | CC(=O)c1cccc(NC(=O)c2ccco2)c1 | 7.09%
26 | COc1ccc(-c2cn(-c3ccc(Cl)cc3)c3[n+]2CCCCC3)cc1.[Br-] | -31.9%
27 | Br.CCn1c(=N)n(CC(=O)C(C)(C)C)c2ccccc21 | -21.1%
28 | Cc1nn(-c2ccccc2)c2c1C(c1ccc(Cl)cc1)N(c1ccccc1)C(=O)N2 (stereo not shown) | -64.6%

Row | SMILES | hERG current change (%, negative = inhibition) at 10uM
29 | CC(C)NC(=O)COC(=O)c1cccc(NS(=O)(=O)/C=C/c2ccccc2)c1 | -18%
30 | Cc1cccc(NC(=O)N2CCCCCC2)c1 | -8.87%
31 | CCNC(=O)N1CCCC(C(=O)c2ccc3cc(OC)ccc3c2)C1 (stereo not shown) | -22.5%
32 | c1ccc(NC2=NCCN2CCCC2CCCC2)cc1 | -53.4%
33 | COc1ccc(S(=O)(=O)N2CCC(CN3C(=O)c4cccc5cccc(c45)C3=O)CC2)cc1 | 7.22%
34 | CCCOc1ccccc1N/C(=N/c1nc(C)cc(C)n1)NC(=O)Nc1ccc(Cl)cc1 | -1.32%
35 | COc1ccccc1CNc1nc2nc(C)c(Cl)c(=O)n2[nH]1 | -2.39%
36 | Cc1ccc(C(=O)Cn2ncsc2=N)cc1 | -12.5%
37 | CC(C)(C)c1ccc(C(=O)Nc2ccc(O)c3c(=O)cc(-c4cccc(Cl)c4)oc23)cc1 | 17.7%
38 | Fc1cccc(CNc2ncnc3ccc(-c4ccc5c(c4)OCO5)cc23)c1 | -31%
39 | C=CCc1c(C)nc(SC(C)C)[nH]c1=O | -2.85%
40 | COc1cc(SC)ccc1C(=O)N1CCN(c2ccccc2F)CC1 | -33.8%
41 | CN(C)CC1CCCCC1OC(=O)c1ccc(Cl)cc1Cl.Cl (stereo not shown) | -56.5%
42 | C/C(=N\NC(=O)C(C)Nc1cccc(Cl)c1)c1ccc([N+](=O)[O-])cc1 (stereo not shown) | -50.5%
43 | O=C(NCCNC(=O)c1ccc([N+](=O)[O-])cc1)c1ccncc1 | 12%
44 | COc1ccc(N(CC(=O)Nc2ccc(F)c(F)c2)S(=O)(=O)c2c(C)[nH]c(=O)[nH]c2=O)cc1 | 19.9%
45 | O=C(NCc1cccc(Cl)c1)c1cnccn1 | -9.28%
46 | COc1ccc(N(CC(=O)NC2CCCC2)C(=O)c2ccc(C)s2)cc1OC | 15.8%
47 | OCC1(Cc2ccccc2C(F)(F)F)CCN(Cc2ccccc2)CC1 | -41.3%
48 | Fc1ccc(Nc2nnns2)cc1 | 18.2%
49 | CC1(CCC#N)N=C(SCCC#N)N(c2ccccc2)C1=O (stereo not shown) | 2.7%
50 | Cc1ccc(NC(=S)N(CCN2CCOCC2)Cc2cc3cc4c(cc3[nH]c2=O)OCCO4)cc1 | -14.3%
51 | N#Cc1ccc(COC(=O)c2cnc(Cl)c(Cl)c2)cc1 | 8.12%
52 | Cc1ccccc1CN1CCN(Cc2ccc3cccc(F)c3n2)CC1CCO (stereo not shown) | -32.7%
53 | Cc1c(NC(=S)NC(=O)C(c2ccccc2)c2ccccc2)cccc1C(=O)O | -3.41%
54 | COc1ccc(-n2cc(CNCC3CCOCC3)c(-c3cccc(F)c3)n2)cc1 | -78.5%
55 | Cc1cccc(NC(=O)COc2coc(CN3CCN(c4ccccc4)CC3)cc2=O)c1 | -7.9%
